Data from PubChem BioAssay (NCI).
This is part of a sample that, as a whole, favours compounds with a hit. Of some 83,000 tested, about 20% had one in any assay.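 Interpretation: 100, growth as untreated; towards 0, rising growth inhibition; 0, no net growth; 0 to -100, cell death. Compounds scoring below 10 were considered active.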 Values without a mark were called inactive. Activity calls are given as the source filed them.

Legend:
Assay in all cases: NCI-60 one-dose screen, 48 h (100 = growth as untreated, 0 = no growth, -100 = all killed)
Settings in all cases: 10 µM unless noted
SR leukemia = test system: SR leukemia
RPMI-8226 leukemia = test system: RPMI-8226 leukemia
OVCAR-8 ovarian = test system: OVCAR-8 ovarian
OVCAR-5 ovarian = test system: OVCAR-5 ovarian
OVCAR-4 ovarian = test system: OVCAR-4 ovarian
SK-OV-3 ovarian = test system: SK-OV-3 ovarian
IGROV1 ovarian = test system: IGROV1 ovarian
OVCAR-3 ovarian = test system: OVCAR-3 ovarian
HS 578T breast = test system: HS 578T breast
NCI/ADR-RES ovarian = test system: NCI/ADR-RES ovarian
T-47D breast = test system: T-47D breast
BT-549 breast = test system: BT-549 breast
MDA-MB-435 melanoma = test system: MDA-MB-435 melanoma
SW-620 colon = test system: SW-620 colon
MCF7 breast = test system: MCF7 breast
HCT-116 colon = test system: HCT-116 colon
HCC-2998 colon = test system: HCC-2998 colon
KM12 colon = test system: KM12 colon

Structure (SMILES)	growth (SR leukemia)	growth (RPMI-8226 leukemia)	growth (OVCAR-8 ovarian)	growth (OVCAR-5 ovarian)	growth (OVCAR-4 ovarian)	growth (SK-OV-3 ovarian)	growth (IGROV1 ovarian)	growth (OVCAR-3 ovarian)	growth (HS 578T breast)	growth (NCI/ADR-RES ovarian)	growth (T-47D breast)	growth (BT-549 breast)	growth (MDA-MB-435 melanoma)	growth (SW-620 colon)	growth (MCF7 breast)	growth (HCT-116 colon)	growth (HCC-2998 colon)	growth (KM12 colon)
O=C(Nc1nc(-c2ccccc2Cl)cs1)c1cc(-c2ccccc2)nc2ccc(Cl)cc12	21.9%	21.4%	19.2%	93.2%	76%	95.5%	59.7%	28.1%	76.4%	16.5%	74.1%	11.8%	8.05% (active)	29.4%	25.8%	4.98% (active)	95.5%	84.2%
O=C(NCCN1CCOCC1)OCc1nc2nc(Cl)nc(N3CCOCC3)c2[nH]1	-0.969% (active)	8.39% (active)	7.4% (active)	93.3%	45.7%	30.7%	17.6%	-2.86% (active)	14.3%	6.61% (active)	63.2%	13.1%	-28.9% (active)	23.9%	20.2%	8.45% (active)	77.8%	3.29% (active)
CCCCCCCCCCCC(=O)C(CCCCCCCCCC)C(=O)Nc1ccccc1 (stereo unspecified)	99.7%	99.2%	103%	101%	102%	108%	89.2%	112%	96.8%	102%	92.1%	114%	110%	107%	108%	93.8%	101%	106%
O=S(=O)(c1ccccc1)N1CCCc2ccccc21	103%	93.1%	99%	103%	113%	105%	99.5%	102%	93.2%	107%	96.5%	110%	110%	104%	96.8%	105%	103%	100%
CCOC(=O)c1c(SC)nn(-c2cc(=O)[nH]c3ccc(Br)cc23)c1N	91%	101%	95.6%	112%	86.2%	98.5%	102%	105%	91.8%	100%	92.9%	116%	107%	94.2%	93.4%	89.5%	102%	99%
O=C(CCN1CCCC1)Nc1ccc2c(Nc3ccccc3)c3ccccc3nc2c1	-14.9% (active)	-27.3% (active)	7.5% (active)	20%	-4.97% (active)	23.8%	13.5%	-25% (active)	32.2%	47.1%	18.6%	41%	-93.5% (active)	-27.9% (active)	-13.5% (active)	-45.4% (active)	-74.1% (active)	16.1%
O=C(Nc1nc(-c2ccc(Br)cc2)cs1)c1cc(-c2ccc(Br)cc2)nc2ccc(Cl)cc12	70.4%	85%	88.1%	104%	82.5%	78.2%	60.5%	86.9%	95.2%	89.7%	56.9%	100%	104%	85.7%	68.5%	61.3%	92.8%	83.3%
O=C(Nc1cccc(C2=NCCN2)c1)c1ccc(OCCCOc2ccc(C(=O)Nc3cccc(C4=NCCN4)c3)cc2)cc1	11.9%	-3.7% (active)	55%	24.8%	13.2%	31.6%	-40.2% (active)	5.65% (active)	35.6%	104%	18%	35.2%	-72% (active)	14.8%	0.803% (active)	6.6% (active)	-13.3% (active)	14.2%
CC1(C)CN(Cc2ccccc2)CCN1Cc1ccccc1	95.8%	98%	104%	103%	113%	122%	101%	106%	99.1%	105%	100%	109%	104%	97.6%	114%	101%	106%	104%
CC(=O)N1N=C(c2cccc(Nc3ccncc3)c2)CC1c1ccccc1 (stereo unspecified)	58.3%	76.2%	88.9%	90.1%	89.7%	84.2%	96%	91.7%	83.4%	91.9%	80.4%	58.2%	89.1%	93.6%	81.3%	-24.4% (active)	103%	101%
C=C1C(=O)O[C@H]2[C@H]1CC/C(COC(=O)/C=C/c1c[nH]c3ccccc13)=C\CC[C@@]1(C)O[C@@H]21	-19.7% (active)	-34.3% (active)	-34.4% (active)	-42.1% (active)	-91.9% (active)	50.8%	-69.7% (active)	-91.5% (active)	-6.76% (active)	-26.9% (active)	-68.3% (active)	-69.6% (active)	-88.5% (active)	-74.7% (active)	-40.1% (active)	-83.8% (active)	-88.1% (active)	-51.6% (active)
O=S(=O)(NCCNc1nccc(-c2c(-c3cccc(F)c3)nc3occn23)n1)c1cccc2ccccc12	41.6%	21.7%	58.4%	116%	47.8%	69%	35.4%	71.7%	64.9%	48.8%	29.9%	78.3%	32.8%	72.1%	27.8%	36.1%	79.7%	49.6%
COC(=O)CCCCCCCCC1(C)C=CC(C(C)O)=CC1 (stereo unspecified)	89.8%	103%	105%	120%	110%	110%	99.7%	111%	117%	102%	99.9%	108%	112%	91.2%	101%	99.7%	98.7%	99.8%
CCCCCCNC(=O)Oc1ccc(/C(=C(/CC)Cc2ccccc2)c2ccc(OCCN(CC)CC)cc2)cc1	-27.3% (active)	26.8%	61.4%	83.2%	66.4%	89%	76.6%	72.4%	69.7%	70.6%	56.1%	95.2%	60.9%	23.1%	10.1%	27.2%	59.5%	51.6%
CS(=O)(=O)c1ccc(-c2cc(-c3nnc(SCC(=O)Nc4ccc(C(=O)/C=C/c5ccc(Cl)cc5)cc4)n3-c3ccccc3)c3ccccc3n2)cc1	94.1%	74.2%	86.1%	95.1%	102%	110%	91.9%	102%	89.5%	94.6%	87%	108%	101%	96.9%	92.5%	92.7%	106%	96.8%
O=C(Nc1ccc(Nc2ncccn2)cc1)NC1C=c2ccccc2=CC1 (stereo unspecified)	98.1%	100%	98.1%	108%	111%	106%	106%	107%	100%	106%	100%	102%	113%	106%	97.9%	111%	106%	108%
O=C(Nc1ccc2cc3ccc(NC(=O)NC4CCCCC4)cc3nc2c1)NC1CCCCC1	-0.865% (active)	85.6%	93.4%	103%	92.8%	95.4%	99.9%	98.2%	36.4%	106%	81.9%	75%	95.3%	84.3%	47.3%	65.1%	101%	97%
